Results taken from PubChem BioAssay (NCATS).
Records with an inconclusive call do not appear. Activity calls are given as the source filed them. The call rests on the fitted dose curve; in most records, active means well fitted inhibition curve with a large enough effect; inconclusive means small, poorly fitted or top-dose-only effect; inactive means flat fitted curve, though single readings scatter.

Tested on: HACAT
Experiment: qHTS assay to identify novel small-molecules to repurpose for Merkel cell carcinoma treatment (AID 1296009); further: nearly all actives have a fitted effect of over 60% in size
Details: MCC and control cell lines, CellTiter-Glo viability, 72 h; at 44.8 µM (top of the series) unless noted
Summary of the method: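 Dose-response viability screen; 72 hr exposure at 37 degree celsius; CellTiter-Glo added, 10 min room temperature, luminescence read; RLUs scaled between no-cell and DMSO wells.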

| SMILES | outcome |
| --- | --- |
| C1=Cc2ccccc2C(=C2CCN(CCCCc3nn[nH]n3)CC2)c2ccccc21 | inactive |
| COc1c(CCC(=O)O)cccc1O[C@@H]1O[C@H](CO)[C@@H](O)[C@H](O)[C@H]1O | inactive |
| CC(=O)OCC(=O)[C@@]12O[C@@H]1C[C@H]1[C@@H]3CC=C4C[C@@H](O)CC[C@]4(C)[C@H]3CC[C@@]12C | inactive |
| O=C(O)c1cc(N(Cc2ccc(C3CCCCC3)cc2)C(=O)c2ccc(Oc3ccccc3)cc2)ccc1O | inactive |
| COc1ccc(CCO[C@@H]2O[C@H](CO[C@H]3OC[C@](O)(CO)[C@H]3O)[C@@H](OC(=O)/C=C/c3ccc(O)c(O)c3)[C@H](O[C@@H]3O[C@@H](C)[C@H](O)[C@@H](O)[C@H]3O)[C@H]2O)cc1OC | inactive [at 17.4 µM] |
| COc1ccc(S(=O)(=O)Nc2cc(Cl)cc(Cl)c2OC)cc1N1CCNCC1 | inactive |
| COC(=O)c1ccc2c(c1)[nH]c1ncnc(NCCCN3CCCCC3)c12 | inactive |
| CN1CCN(C2=Nc3ccccc3Nc3ccc(OS(=O)(=O)C(F)(F)F)cc32)CC1 | inactive |
| CC[C@H](C)/C=C(C)/C=C/C1=CC2=CC(=O)[C@]3(C)OC(=O)[C@@H](C(C)=O)[C@@H]3C2=CO1 | inactive |
| CN1CC[C@@H](c2c(O)cc(O)c3c(=O)cc(-c4ccc(C(F)(F)F)cc4Cl)oc23)[C@@H]1CO | inactive |
| CC(=O)O[C@@H]1CC[C@@]2(C)C(CC[C@]3(C)C2[C@H](O)C=C2[C@H]4[C@@H](C)[C@H](C)CC[C@]4(C)CC[C@]23C)[C@@]1(C)C(=O)O (some centres undefined) | inactive [at 17.4 µM] |
| COc1cc(/C=C2\CC[C@H]3COC[C@@H](c4cc(F)c(F)c(F)c4)N3C2=O)ccc1-n1cnc(C)c1 | inactive |
| CC/C=C\CC1C(=O)C=CC1(CCCCC1CCC(=O)O1)OC(C)=O (centres undefined) | inactive |
| O=C(Nc1cccnc1)c1cc(-c2ccnc(F)c2)ccc1OCc1ccccc1 | inactive |
| C/C=C(\C)C(=O)OC1C[C@@]2(COC(C)=O)O[C@H]2/C=C\[C@@]2(C)O[C@@H]2[C@H]2OC(=O)C(COC(C)=O)=C12 (some centres undefined) | inactive [at 17.4 µM] |
| CCC/C=C/C=C/C1CC(O)C2(O)C(=O)OCC12 (centres undefined) | inactive |
| C=C1C(=O)O[C@@H]2[C@H]1CC[C@H](C)[C@]1(CCC(=O)O1)C2(C)O (some centres undefined) | inactive |

| SMILES | outcome |
| --- | --- |
| CCN(Cc1ccccc1)C(=O)Cn1c(=O)n(C)c2cnc(-c3ccccc3)nc21 | inactive |
| CC#CCn1c(N2CCCC(N)C2)nc2c1c(=O)n(Cc1nc(C)c3ccccc3n1)c(=O)n2C (centres undefined) | inactive |
| O=C1COC2(CCN(S(=O)(=O)c3ccc(-c4ccc5cccnc5c4)cc3)CC2)CN1C1CC1 | inactive |
| NS(=O)(=O)c1ccc(NC(=O)Nc2ccc(F)cc2)cc1 | inactive |
| COC(=O)C(Cc1ccc(OCCn2c(=O)sc3cc(C(=O)c4ccccc4)ccc32)cc1)C(=O)OC | inactive |
| CC(C)(C)NC(=O)[C@H]1CC[C@H]2[C@@H]3CC[C@H]4NC(=O)CC[C@]4(C)[C@H]3CC[C@]12C | inactive |
| CC(=O)c1c(C)cc2cccc(O)c2c1O[C@@H]1O[C@H](CO)[C@@H](O)[C@H](O)[C@H]1O | inactive |
| O=C([C@@H](Cc1cccc(C(F)(F)F)c1)NS(=O)(=O)c1cc(F)c2c(c1)CCNC2)N1CCCC1 | inactive |
| CC(C)(F)CC(NC(c1ccc(-c2ccc(S(C)(=O)=O)cc2)cc1)C(F)(F)F)C(=O)NC1(C#N)CC1 (centres undefined) | inactive |
| COC(=O)C[C@H]1C(C)(C)[C@H](OC(=O)c2ccccc2)C2CC3=C4CC(=O)O[C@@H](c5ccoc5)[C@]4(C)CCC3[C@@]1(C)C2=O (some centres undefined) | inactive [at 17.4 µM] |
| Cc1cccc(N2CCN(C(=O)c3cc(S(=O)(=O)N(C)C)ccc3N3CCCC3)CC2)c1C | inactive |
| Fc1ccc2c(CCNCc3cccc(OCC(F)(F)C(F)F)c3)c[nH]c2c1 | inactive |
| C=C1CC[C@H]2C(=C)CC[C@H]3C(=C)C(=O)O[C@@H]3[C@@H]12 | inactive |
| CCCCC1CCC(c2nc(-c3ccncc3)no2)CC1 (centres undefined) | inactive |
| COC1C=C(C)C(O)(CO)C2(C)CCCC(C)(C)C12 (centres undefined) | inactive |
| CC(C)OC(=O)N1CCC(Oc2ncnc3c2cnn3-c2ccc(S(C)(=O)=O)cc2F)CC1 | inactive |
| CC(=O)O[C@@H]1CC2C(C)(C)C(=O)C=C[C@]2(C)C2CC[C@@]3(C)[C@H](c4ccoc4)OC(=O)[C@H]4O[C@]43[C@@]21C (some centres undefined) | inactive [at 17.4 µM] |
